From PubChem BioAssay (NCATS)
Records with an inconclusive call do not appear. The source made the active and inactive calls. Unless noted, the call rests on the fitted dose curve; in most records, active means well fitted curve in either direction with a large enough effect (not every such curve was filed as active); inconclusive means small, poorly fitted or top-dose-only effect, or another doubt; inactive means flat fitted curve, though single readings scatter.

What was measured:
[1] = AP1 Signaling Pathway (AID 357); details: ME-180 AP-1-bla reporter, EGF-induced, beta-lactamase ratio, 5 h;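 further: ME-180 reporter cells stimulated with EGF at its EC50 level; on the % scale 0 is the no-effect control and ±100 the full control effect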
In short: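 A ratiometric CCF4 readout (405 nm excitation; 460 and 530 nm emission) quantified AP-1-driven beta-lactamase in ME-180 cells after 5 h with compound and EC50 EGF; AC50 values were derived for activators and inhibitors.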

[2] = molecular target: Cytochrome P450 1A2 (Homo sapiens) (UniProt P05177); assay: p450-cyp1a2 (AID 410; calls by dose curve; further: potency means the concentration at half of the fitted maximal effect;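 on activity change, negative = inhibition: -100% = full effect of reference inhibitor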)
In short: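 Inhibition was calculated relative to 57 uM furafylline (full inhibition). The reaction used human CYP1A2 at 20nM with Luciferin-ME at its Km, 100uM, driven by an NADPH-regenerating system for 60 min at room temperature.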

[3] = NFAT Signaling Pathway (AID 444); details: Jurkat NFAT-bla M1, carbachol, beta-lactamase ratio, 5 h;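 further: carbachol stimulus at about its EC50 of 1 µM final; on the % scale 0 is the no-effect control and ±100 the full control effect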
In short: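 Jurkat cells with NFAT-driven β-lactamase reporter and co-expressed M1 receptor, stimulated with carbachol (final 1 uM, ~EC50), compound titration, 5 h at 37 °C. CCF4 loaded 1 h at RT; 460/530 nm ratio gave %activity and AC50.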

[4] = Stat Signaling Pathway (AID 446); details: ME-180 SIE beta-lactamase reporter, IL-6 stimulated, 5 h;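 further: ME-180 cervical cancer cells given 40 pM IL-6 alongside compound; SIE-controlled beta-lactamase reporter measured as 460/530 nm FRET emission ratio; on the % scale 0 is the no-effect control and ±100 the full control effect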
In short: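 Reporter line: ME-180 cervical carcinoma, SIE-beta-lactamase. Treatment: compound with 40 pM IL-6, 5 hrs, 37 C, in low-serum OPTI-MEM with 10 mM HEPES pH 7.3. Detection: 460/530 nm fluorescence.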

[5] = molecular target: Mitogen-activated protein kinase 10 (Mus musculus) (UniProt Q61831); assay: JNK3 AlphaScreen Assay (AID 530);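 further: kinase came from lysate of stimulated human HepG2 cells; signal reports phosphorylation of biotinylated GST-cJun 1-79 at Ser73 with 10 µM ATP; on the % scale 0 is the no-effect control and ±100 the full control effect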
In short: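 qHTS format: compounds tested as titrations against IL-1beta/TNF-alpha-activated HepG2 lysate JNK3 with biotin-GST-cJun substrate and 10 uM ATP at room temperature. Loss of anti-phospho-cJun AlphaScreen signal indicates inhibition.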

[6] = molecular target: 3',5'-cyclic-AMP phosphodiesterase 4B (Homo sapiens) (UniProt Q07343); assay: qHTS Assay for Inhibitors of PDE-IV (AID 607; active means well fitted activation curve with a large enough effect in the main read-out, with a control signal flat, not every such curve was filed as active; further: % of control where 0% means no effect)
In short: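 Cell-based read-out of cAMP via a modified cyclic nucleotide-gated channel and membrane potential dye (535/590 nm) in HEK293 cells expressing PDE4 endogenously. Compounds tested up to 22.9 uM final; 100 uM RO 20-1724 reference.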

[7] = molecular target: alpha-glucosidase (Oryza sativa, rice) (UniProt Q653V4); assay: Counterscreen for Glucocerebrosidase Inhibitors: qHTS Assay for Rice alpha-Glucosidase at pH 5.0 (AID 997; active means well fitted curve in the direction sought with a large enough effect; an effect the other way counts as inactive or inconclusive;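 further: 0% = full activity with enzyme and -100% = basal without enzyme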)
In short: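 Rice alpha-glucosidase (4 nM final) with 400 uM 4-methylumbelliferyl-alpha-D-glucopyranoside in citrate buffer pH 5.0, 20 min at room temperature, stopped at pH 10; fluorescence 365/440 nm, compounds 0.7 nM–77 uM, AC50 from Hill fits.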

[8] = qHTS Assay for Lipid Storage Modulators (AID 1519; calls by dose curve); details: Drosophila S3 cells, BODIPY lipid droplet/cell ratio, laser cytometry, cells loaded with oleic acid
In short: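 Cells seeded at 5,000 per well were treated with compounds over a concentration series and loaded with oleic acid (400 uM, as added). Lipid droplet fluorescence (488 nm excitation, 500-530 nm channel) was read by laser-scanning cytometry and normalized to 20 uM Triacsin C.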

[9] = molecular target: ATP-dependent 6-phosphofructokinase (Trypanosoma brucei brucei) (UniProt O15648); assay: qHTS Assay to Find Inhibitors of T. brucei phosphofructokinase: hit validation (AID 492961; active means well fitted curve in the direction sought with a large enough effect; an effect the other way counts as inactive or inconclusive; further: on the % scale 0 is the no-effect control and ±100 the full control effect)
In short: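 Luminescence from ADP-Glo reports ADP generated as T. brucei PFK (1.25 nM) phosphorylates 0.5 mM fructose-6-phosphate using 0.1 mM ATP. Reactions ran 45 min at room temperature, pH 8.0.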

[10] = molecular target: Ubiquitin carboxyl-terminal hydrolase 1 (Homo sapiens) (UniProt O94782); assay: Inhibitors of USP1/UAF1: Pilot qHTS (AID 504865; active means well fitted curve in the direction sought with a large enough effect; an effect the other way counts as inactive or inconclusive;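 further: rhodamine fluorescence freed from ubiquitin-rhodamine substrate followed over time; top concentration of the series differs between compounds; on the % scale 0 is the no-effect control and ±100 the full control effect; nearly all actives have a fitted effect of over 35% in size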)
In short: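 USP1/UAF1 complex at 1 nM preincubated 15 min at room temperature with compound, then Ub-Rho substrate added at 150 nM final. Fluorescence (480/540 nm) read kinetically in 50 mM HEPES pH 7.8, 0.5 mM EDTA, 1 mM TCEP, 0.1 mg/ml BSA, 0.01% Tween-20.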

[11] = qHTS profiling for inhibitors of Plasmodium falciparum proliferation (AID 504749; active means well fitted curve in the direction sought with a large enough effect; an effect the other way counts as inactive or inconclusive;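 further: 0% = DMSO vehicle and full inhibition = artemisinin control; nearly all actives have a fitted effect of over 60% in size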); details: P. falciparum in erythrocytes, SYBR Green DNA, 72 h
In short: (§1)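 Readout was DNA-dye fluorescence from lysed cultures, ex 485/em 535 nm. Parasitized red cells had grown 72 h with compound; data scaled between 0.29 uM artemisinin and DMSO wells and corrected using vehicle-only plates.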

AS120 = assay: as above; details: P. falciparum in erythrocytes, SYBR Green DNA, 72 h; series mostly up to 28.7 µM
In short: as §1

CP238 = assay: as above; details: P. falciparum in erythrocytes, SYBR Green DNA, 72 h; series mostly up to 12.8 µM
In short: as §1

CP250 = assay: as above; details: P. falciparum in erythrocytes, SYBR Green DNA, 72 h; series mostly up to 12.8 µM
In short: as §1

CP262 = assay: as above; details: P. falciparum in erythrocytes, SYBR Green DNA, 72 h; series mostly up to 12.8 µM
In short: as §1

CP265 = assay: as above; details: P. falciparum in erythrocytes, SYBR Green DNA, 72 h; series mostly up to 12.8 µM
In short: as §1

FAB9 = assay: as above; details: P. falciparum in erythrocytes, SYBR Green DNA, 72 h; series mostly up to 12.8 µM
In short: as §1

[12] = molecular target: Luciferin 4-monooxygenase (Photinus pyralis) (UniProt P08659); assay: Biochemical firefly luciferase enzyme assay for NPC (AID 624030; active means well fitted curve in the direction sought with a large enough effect; an effect the other way counts as inactive or inconclusive;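 further: purified P. pyralis luciferase at 10 nM with luciferin and ATP substrate; 0% = DMSO and -100% = full luciferase inhibition by PTC124 control; nearly all actives have a fitted effect of over 70% in size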)
In short: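 Purified P. pyralis luciferase at 10 nM in 50 mM Tris Acetate (final), luminescence read within 5 minutes of enzyme addition to compounds. Activity normalised to PTC124 versus DMSO; concentration-response curves classed by r2, magnitude and activity.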

[13] = molecular target: Glucocorticoid receptor (Homo sapiens) (UniProt P04150); assay: GR-GFP Redistribution (AID 450;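 active means compounds whose dose series gives a full or clear partial fitted curve of increased nuclear translocation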; further: potency means the concentration at half of the fitted maximal effect); details: U2OS GR-GFP nuclear translocation, laser cytometry, 2 h
[14] = molecular target: Glucocorticoid receptor (Homo sapiens) (UniProt P04150); assay: GR-EFC Redistribution (AID 451; calls by dose curve; further: potency means the concentration at half of the fitted maximal effect); details: CHO-K1 GR-EFC translocation, beta-gal luminescence, 2 h
In short: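 CHO-K1 cells expressing nuclear EA and GR-ED fragments of b-gal; compounds titrated up to 46 uM final, 2 h at 37 C. GR nuclear translocation read as complemented b-gal luminescence after 1 h RT detection.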

[15] = measured here: cell count channel max response
[16] = measured here: lipid channel max response
[17] = at 7.69 µM (top of the series) unless noted

Glucocorticoid receptor (Homo sapiens), sequence (P04150 whole entry, looked up, the tested form may be a part): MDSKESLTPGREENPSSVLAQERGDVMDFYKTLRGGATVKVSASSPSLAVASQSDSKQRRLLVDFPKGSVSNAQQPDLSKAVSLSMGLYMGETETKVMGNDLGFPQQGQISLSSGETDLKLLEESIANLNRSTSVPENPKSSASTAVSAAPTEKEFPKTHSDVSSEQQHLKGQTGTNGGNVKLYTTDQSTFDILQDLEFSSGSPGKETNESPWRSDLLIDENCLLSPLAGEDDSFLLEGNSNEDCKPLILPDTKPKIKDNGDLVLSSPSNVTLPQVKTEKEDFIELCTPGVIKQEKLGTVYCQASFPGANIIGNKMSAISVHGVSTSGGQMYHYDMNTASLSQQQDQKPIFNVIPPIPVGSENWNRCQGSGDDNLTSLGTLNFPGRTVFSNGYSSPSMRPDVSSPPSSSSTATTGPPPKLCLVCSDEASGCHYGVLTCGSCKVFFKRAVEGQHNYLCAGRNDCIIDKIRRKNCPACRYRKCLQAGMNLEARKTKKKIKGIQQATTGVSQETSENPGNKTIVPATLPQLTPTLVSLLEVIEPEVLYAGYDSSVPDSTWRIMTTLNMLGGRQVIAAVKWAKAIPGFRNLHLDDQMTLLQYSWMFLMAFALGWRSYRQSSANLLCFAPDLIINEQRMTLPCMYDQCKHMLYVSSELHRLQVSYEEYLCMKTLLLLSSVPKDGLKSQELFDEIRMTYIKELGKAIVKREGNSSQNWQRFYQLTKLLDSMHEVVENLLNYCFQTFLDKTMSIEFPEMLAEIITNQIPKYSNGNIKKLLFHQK
3',5'-cyclic-AMP phosphodiesterase 4B (Homo sapiens), sequence (Q07343 whole entry, looked up): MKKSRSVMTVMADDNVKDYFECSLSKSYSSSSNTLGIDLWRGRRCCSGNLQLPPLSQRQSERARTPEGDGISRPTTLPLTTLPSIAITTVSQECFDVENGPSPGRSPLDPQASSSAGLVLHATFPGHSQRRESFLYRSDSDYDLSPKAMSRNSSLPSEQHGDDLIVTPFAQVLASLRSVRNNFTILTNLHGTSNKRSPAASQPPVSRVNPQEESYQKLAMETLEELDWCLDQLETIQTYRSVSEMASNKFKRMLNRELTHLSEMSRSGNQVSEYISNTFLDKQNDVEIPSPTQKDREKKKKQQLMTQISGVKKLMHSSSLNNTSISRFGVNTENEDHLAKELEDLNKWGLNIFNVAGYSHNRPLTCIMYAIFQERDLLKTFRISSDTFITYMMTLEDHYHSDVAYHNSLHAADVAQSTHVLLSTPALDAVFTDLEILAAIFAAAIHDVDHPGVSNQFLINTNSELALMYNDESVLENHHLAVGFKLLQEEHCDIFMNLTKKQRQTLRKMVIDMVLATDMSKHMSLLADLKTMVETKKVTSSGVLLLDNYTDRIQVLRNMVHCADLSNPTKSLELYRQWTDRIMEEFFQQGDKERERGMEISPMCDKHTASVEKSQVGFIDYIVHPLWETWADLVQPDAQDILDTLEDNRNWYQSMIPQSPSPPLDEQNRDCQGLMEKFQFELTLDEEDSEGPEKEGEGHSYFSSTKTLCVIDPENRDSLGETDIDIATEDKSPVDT
Cytochrome P450 1A2 (Homo sapiens), sequence (P05177 whole entry, looked up): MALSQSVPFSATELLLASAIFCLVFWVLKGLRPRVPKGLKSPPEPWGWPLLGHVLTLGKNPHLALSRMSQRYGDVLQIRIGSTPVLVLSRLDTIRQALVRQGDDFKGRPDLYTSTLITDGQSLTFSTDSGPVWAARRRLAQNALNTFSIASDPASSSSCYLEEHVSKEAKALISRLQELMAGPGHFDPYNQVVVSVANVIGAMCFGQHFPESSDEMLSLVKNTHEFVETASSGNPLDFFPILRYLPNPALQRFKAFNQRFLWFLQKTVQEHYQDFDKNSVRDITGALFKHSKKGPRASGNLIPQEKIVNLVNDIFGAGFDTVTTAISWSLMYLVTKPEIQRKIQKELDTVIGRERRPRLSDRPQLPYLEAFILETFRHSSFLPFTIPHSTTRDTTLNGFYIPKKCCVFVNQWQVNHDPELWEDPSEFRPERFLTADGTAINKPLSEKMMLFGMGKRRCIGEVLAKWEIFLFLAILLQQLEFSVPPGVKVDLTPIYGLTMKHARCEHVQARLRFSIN
ATP-dependent 6-phosphofructokinase (Trypanosoma brucei brucei), sequence (O15648 whole entry, looked up): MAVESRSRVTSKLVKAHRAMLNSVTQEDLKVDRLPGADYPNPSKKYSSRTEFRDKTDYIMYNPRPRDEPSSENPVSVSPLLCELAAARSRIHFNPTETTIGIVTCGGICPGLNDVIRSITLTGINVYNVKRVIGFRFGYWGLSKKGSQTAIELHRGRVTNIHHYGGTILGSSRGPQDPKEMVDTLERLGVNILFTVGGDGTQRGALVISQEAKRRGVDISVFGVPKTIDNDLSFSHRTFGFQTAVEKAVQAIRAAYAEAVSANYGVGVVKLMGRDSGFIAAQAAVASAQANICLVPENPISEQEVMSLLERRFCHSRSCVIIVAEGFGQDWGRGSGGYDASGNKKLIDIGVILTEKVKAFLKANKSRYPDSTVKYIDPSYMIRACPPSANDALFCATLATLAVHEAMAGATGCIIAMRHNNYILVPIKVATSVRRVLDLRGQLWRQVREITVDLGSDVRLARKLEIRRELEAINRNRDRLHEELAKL
Ubiquitin carboxyl-terminal hydrolase 1 (Homo sapiens), sequence (O94782 whole entry, looked up): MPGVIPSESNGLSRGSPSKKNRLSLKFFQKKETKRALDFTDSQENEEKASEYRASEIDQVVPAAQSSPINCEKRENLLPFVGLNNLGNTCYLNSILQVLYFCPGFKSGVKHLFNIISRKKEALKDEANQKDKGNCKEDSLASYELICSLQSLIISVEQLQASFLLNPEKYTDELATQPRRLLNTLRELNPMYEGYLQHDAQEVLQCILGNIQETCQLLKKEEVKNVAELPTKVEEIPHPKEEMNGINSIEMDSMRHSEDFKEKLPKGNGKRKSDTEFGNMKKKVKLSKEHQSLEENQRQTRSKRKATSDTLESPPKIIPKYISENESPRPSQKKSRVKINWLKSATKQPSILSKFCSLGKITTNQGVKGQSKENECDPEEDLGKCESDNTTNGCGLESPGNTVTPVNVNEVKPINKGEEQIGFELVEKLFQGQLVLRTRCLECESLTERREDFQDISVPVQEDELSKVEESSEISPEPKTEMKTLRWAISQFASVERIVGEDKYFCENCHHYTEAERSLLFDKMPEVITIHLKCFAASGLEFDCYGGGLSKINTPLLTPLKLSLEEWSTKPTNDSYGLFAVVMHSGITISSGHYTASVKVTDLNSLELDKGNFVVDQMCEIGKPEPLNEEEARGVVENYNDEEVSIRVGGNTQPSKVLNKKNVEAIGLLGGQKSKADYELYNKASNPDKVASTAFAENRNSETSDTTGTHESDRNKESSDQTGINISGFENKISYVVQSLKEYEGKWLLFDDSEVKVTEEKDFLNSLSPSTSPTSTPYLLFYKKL
Luciferin 4-monooxygenase (Photinus pyralis), sequence (P08659 whole entry, looked up): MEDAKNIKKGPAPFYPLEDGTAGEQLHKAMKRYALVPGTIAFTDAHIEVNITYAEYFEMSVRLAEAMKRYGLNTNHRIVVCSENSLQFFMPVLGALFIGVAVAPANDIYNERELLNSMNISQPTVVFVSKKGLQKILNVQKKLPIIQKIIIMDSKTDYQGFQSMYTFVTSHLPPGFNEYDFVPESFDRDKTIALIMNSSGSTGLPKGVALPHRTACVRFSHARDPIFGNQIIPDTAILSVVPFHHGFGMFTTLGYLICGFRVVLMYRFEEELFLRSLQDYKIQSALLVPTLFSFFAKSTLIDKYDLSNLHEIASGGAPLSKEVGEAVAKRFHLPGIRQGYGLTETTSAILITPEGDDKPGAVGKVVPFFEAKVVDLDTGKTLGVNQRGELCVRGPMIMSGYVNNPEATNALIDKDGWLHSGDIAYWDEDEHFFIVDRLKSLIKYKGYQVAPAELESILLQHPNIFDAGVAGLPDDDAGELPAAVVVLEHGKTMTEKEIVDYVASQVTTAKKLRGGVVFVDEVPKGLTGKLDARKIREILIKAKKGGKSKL

O=C(c1ccccc1)c1ccc2n1CC[C@H]2C(=O)O
active: Potency [2] 15.8 µM
-1.68%: max response [8, 16]
inactive: activity change, negative = inhibition ([1]; at 17.2 µM (top of the series)) -5.93% | activity change, negative = inhibition ([1]; at 38 µM (top of the series)) -1.3% | activity change, negative = inhibition ([3]; at 17.2 µM (top of the series)) -13.5% | activity change, negative = inhibition ([3]; at 38 µM (top of the series)) -0.138% | activity, negative = inhibition ([4]; at 17.2 µM (top of the series)) 0.0746% | activity, negative = inhibition ([4]; at 38 µM (top of the series)) 5.51% | Potency [5] | Potency [6] | outcome [7] | activity change, negative = inhibition ([8]; at 25.7 µM (top of the series)) 1.19% | outcome [9] | Potency [10] | activity, negative = inhibition ([11]; at 12.8 µM (top of the series), parasite line A) 1.36% | activity, negative = inhibition ([11]; at 12.8 µM (top of the series), parasite line B) 2.01% | Potency (AS120) | Potency (CP238) | Potency (CP250) | Potency (CP262) | Potency (CP265) | Potency (FAB9)
-5.21%: max response [8, 15]

C[C@@H]1COc2c(N3CCN(C)CC3)c(F)cc3c(=O)c(C(=O)O)cn1c23
-10.5%: max response [8, 16]
-7.85%: max response [8, 15]
inactive: activity change, negative = inhibition ([1]; at 17.2 µM (top of the series)) -1.23% | activity change, negative = inhibition ([1]; at 38 µM (top of the series)) 11.6% | Potency [2] | activity change, negative = inhibition ([3]; at 17.2 µM (top of the series)) -4.07% | activity change, negative = inhibition ([3]; at 38 µM (top of the series)) 4.93% | activity, negative = inhibition ([4]; at 17.2 µM (top of the series)) 4.46% | activity, negative = inhibition ([4]; at 38 µM (top of the series)) -5.77% | Potency [5] | outcome [7] | activity change, negative = inhibition ([8]; at 25.7 µM (top of the series)) -0.7% | outcome [9] | outcome [12] | activity, negative = inhibition ([11]; at 28.7 µM (top of the series), parasite line A) 3.1% | activity, negative = inhibition ([11]; at 28.7 µM (top of the series), parasite line B) 11.1% | Potency (AS120) | Potency (CP238) | Potency (CP250) | Potency (CP262) | Potency (CP265) | Potency (FAB9)

Cn1c(=O)c(-c2ccccc2)nc2cnc(N3CCNCC3)nc21
active: Potency [2] 12.6 µM
28.4%: max response [8, 16]
inactive: Potency [13] > 9.22 µM | Potency [14] > 46 µM | Potency [5] | Potency [6] | activity change, negative = inhibition ([8]; at 57.5 µM (top of the series)) 5.44%
18.4%: max response [8, 15]

N#CCCn1c(=O)c(CCc2ccccc2)nc2cnc(N3CCOCC3)nc21
19.8%: max response [8, 15]
22.7%: max response [8, 16]
inactive: activity change, negative = inhibition [3, 17] -3.78% | activity, negative = inhibition [4, 17] 26.7% | Potency [13] > 9.22 µM | Potency [14] > 46 µM | Potency [5] | activity change, negative = inhibition ([8]; at 57.5 µM (top of the series)) 4.17%

CC(=O)[C@@H]1CC[C@@H]2[C@@H]3CCC4=CC(=O)CC[C@@]4(C)[C@H]3CC[C@]21C
inactive: activity change, negative = inhibition ([1]; at 17.2 µM (top of the series)) 2.95% | activity change, negative = inhibition ([1]; at 38 µM (top of the series)) 10.7% | Potency [2] | activity change, negative = inhibition ([3]; at 17.2 µM (top of the series)) -20.4% | activity change, negative = inhibition ([3]; at 38 µM (top of the series)) -21.5% | activity, negative = inhibition ([4]; at 17.2 µM (top of the series)) -0.332% | activity, negative = inhibition ([4]; at 38 µM (top of the series)) 9.04% | Potency [5] | Potency [6] | activity change, negative = inhibition ([8]; at 25.7 µM (top of the series)) -4.74%
-9.33%: max response [8, 15]
-17.9%: max response [8, 16]
